Screening data from PubChem.
Only some compounds are listed: those with a hit (about 7.4% of all), similar ones and a draw of the others.
SMN2 splice up – qHTS Assay for Enhancers of SMN2 Splice Variant Expression | HEK293 SMN2-luciferase splicing reporter, luminescence, 30-36 h | Potency, µM (doses to about 46.1 µM), most hits filed as activators | 2.8% of 210,000 active; note: nearly all actives have a fitted effect of over 55% in size
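HEK293 cells carry an SMN2 minigene-luciferase reporter in which exon 7 inclusion puts luciferase in frame. Cells were seeded at 2000 cells/well, attached for 10-12 hours, then exposed to compounds for 30-36 hours at 37C before ONE-Glo luminescence.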
NPC1 prom act – qHTS Assay for NPC1 Promoter Activators; AID 485313, 2010; 2.4% of 320,000 active; Huh7 NPC1 promoter luciferase reporter, 24 h; Potency, µM (series often up to 9.22 µM), actives largely listed as activators; note: nearly all actives have a fitted effect of over 60% in size
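Luminescence read-out of NPC1 promoter-driven luciferase in stably transfected Huh7 cells; compounds delivered in DMSO and left 24 h at 37C, 5% CO2, qHTS titration format.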
ELG1 genotoxic – qHTS screen for small molecules that induce genotoxicity in human embryonic kidney (HEK293T) cells expressing luciferase-tagged ELG1 | HEK293T ELG1-luciferase reporter, luminescence, 16 h | Potency, µM (top dose mostly 46 µM), usual class: activators | 1.3% of 330,000 active | AID 504466, 2011; note: nearly all actives have a fitted effect of over 60% in size
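Reporter readout depends on ELG1 protein level, which increases with genetic stress. After 16 hr compound exposure at 37 °C, luciferase activity was quantified using ONE-Glo.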
FLuc modulator – qHTS profiling assay for firefly luciferase inhibitor/activator using purifed enzyme and Km concentrations of substrates (counterscreen for miR-21 project). 6.9% of 360,000 active. AID 588342, 2011. purified FLuc, Km substrates, luminescence inhibition. Potency, µM (highest dose often 57.5 µM), actives largely listed as inhibitors. Luciferin 4-monooxygenase (Photinus pyralis), P08659; note: nearly all actives have a fitted effect of over 55% in size
Target sequence (P08659 whole entry, looked up): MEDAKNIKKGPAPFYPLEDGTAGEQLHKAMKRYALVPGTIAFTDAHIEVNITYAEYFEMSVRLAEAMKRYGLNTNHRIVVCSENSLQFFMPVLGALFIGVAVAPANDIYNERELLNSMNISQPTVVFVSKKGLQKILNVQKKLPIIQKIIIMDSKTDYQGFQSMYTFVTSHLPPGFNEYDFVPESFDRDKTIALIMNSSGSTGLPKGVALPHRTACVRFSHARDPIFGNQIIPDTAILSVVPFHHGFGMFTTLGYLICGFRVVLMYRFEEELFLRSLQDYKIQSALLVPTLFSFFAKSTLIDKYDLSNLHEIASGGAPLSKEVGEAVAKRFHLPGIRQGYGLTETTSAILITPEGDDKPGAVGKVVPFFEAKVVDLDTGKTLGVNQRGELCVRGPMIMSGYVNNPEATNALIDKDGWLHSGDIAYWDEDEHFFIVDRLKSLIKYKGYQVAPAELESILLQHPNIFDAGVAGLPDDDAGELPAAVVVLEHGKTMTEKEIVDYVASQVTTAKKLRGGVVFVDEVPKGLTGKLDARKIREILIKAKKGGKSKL
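Biochemical qHTS of compounds, final roughly 60 µM downward over six points, against 10 nM purified firefly luciferase using Km concentrations of substrates (10 uM D-luciferin, 10 uM ATP) in Tris acetate pH 7.5 buffer; luminescence output.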
p53 reactivator – qHTS assay for re-activators of p53 using a Luc reporter | H1299 p53-A138V BP100-luciferase reporter, luminescence, 24 h | Potency, µM (doses to about 92.2 µM), actives largely listed as activators | 0.063% of 320,000 active | AID 504706, 2011; note: nearly all actives have a fitted effect of over 45% in size
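H1299 (p53-null), stable ts p53-A138V + BP100-Luc; 1000 cells/well, Opti-MEM/10% FBS; cpd 4 pt, 1:5; 24 h, 37 deg C, 5% CO2; detection reagent 10 min RT; luminescence.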
Rab9 promoter act – qHTS Assay for Rab9 Promoter Activators; Potency, µM (doses to about 9.22 µM), usual class: activators; AID 485297, 2010; 2.8% of 320,000 active; Huh7 Rab9 promoter-luciferase reporter, luminescence, 24 h; note: nearly all actives have a fitted effect of over 60% in size
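Using Huh7 cells stably transfected with Rab9 promoter–luciferase, compounds were incubated 24 h at 37 °C, 5% CO2; luciferase luminescence was read 10 min after reagent addition.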
Hits are given with their value; n = inactive; u = inconclusive; x = no result shown; [ ] = dose if it differs, or a comment. Calls come from the whole dose curve; as a rule, active = well fitted curve in the direction sought with a large enough effect; inconclusive = small, poorly fitted or top-dose-only effect, or another doubt; inactive = no such curve, though single readings can be large; an effect the other way counts as inactive or inconclusive.

SMILES	SMN2 splice up	NPC1 prom act	ELG1 genotoxic	FLuc modulator	p53 reactivator	Rab9 promoter act
c1ccc(-c2noc(-c3ccccc3-c3ccccc3)n2)cc1	n	n	n	n	n	n
CCOc1ccc2nc(NC(=O)CSc3nc(SC)ns3)sc2c1	u	n	n	23.9µM	n	u
CCOC(=O)c1cccc(NC(=O)c2cccs2)c1	n	n	u	21µM	n	n
CCCCCc1ccc(-c2nnc(N)s2)cc1	x	n	u	21µM	n	u
Cn1c(=N)n(CC(=O)c2cccs2)c2ccccc21	u	n	u	11µM	u	n
Cc1nc2cnc(N3CCOCC3)nc2n(Cc2cccs2)c1=O	n	x	x	x	x	x
COc1ccc(NC(=O)C(C)n2nnc3sc(-c4ccccc4)cc3c2=O)cc1Cl (centres undefined)	n	x	x	6.01µM	x	x
COc1ccc(OCc2nnc(SCc3ccc(C(=O)O)cc3)o2)cc1	x	n	n	n	n	n
COc1ccc(-c2csc3nc[nH]c(=O)c23)cc1OC	x	n	n	n	n	n[1.84 µM]
CCOc1ccccc1CNC(=O)CCC(=O)N1CCSc2ccccc21	x	x	x	n	x	x
CC(=Nc1ccccc1O)c1sc2ccccc2c1O	x	n	u	9.5µM	u	u
CCc1ccccc1NC(=O)Nc1cc(C(=O)NCc2ccc(C(C)C)cc2)ccc1N1CCCC1	x	x	x	n	x	x
O=c1cc(-c2ccccc2Cl)oc2cccc(O)c12	n	n	n	n	n	n
COc1cc(OC)c(NS(=O)(=O)c2cc(-c3cnc(C4CC4)o3)ccc2C)cc1Cl	x	x	x	n	x	x
CC[C@H](C(=O)[C@H](C)[C@H](O)[C@H](C)CCc1ccc(C)c(O)c1C(=O)O)[C@H]1O[C@](CC)([C@@H]2CC[C@@](O)(CC)[C@H](C)O2)C[C@H]1C	n	x	x	x	x	x
COc1cc(Cl)c(C)cc1NC(=O)COc1ccc(C)nc1[N+](=O)[O-]	x	u	n	n	n	4µM
CCOc1ccc(N=C(C)c2ccccc2O)cc1	n	n	n	21µM	n	n
Cc1ccc(S(N)(=O)=O)cc1NC(=O)/C=C/c1ccc2c(c1)OCO2	n	n	n	24µM	n	n
O=C(NCc1ccco1)c1cc(-c2cccc(Cl)c2)on1	n	n	u	n	u	n
CCc1nnc(NS(=O)(=O)c2ccc(NS(=O)(=O)c3ccccc3[N+](=O)[O-])cc2)s1	x	n	n	n	n	n
Cc1ccc(CN(Cc2ccco2)C(=O)c2cccc(C)c2)cc1	n	x	x	n	x	x
C/C(=N/Nc1nc(C)cc(C)n1)c1ccc(Br)cc1	x	n	n	n	u	n
Nc1[nH]n(-c2ccccc2)c(=O)c1N=Nc1ccc2ncsc2c1	x	n	n	19µM	n	n
CCc1c(C(=O)NCCc2cccc(C)c2)[nH]c(C)c1C(C)=O	x	n	n	n	n	n
Cc1ccc(NC(=O)c2cc(-c3ccc(C)o3)nc3ccccc23)cc1	n	n	n	u	n	n
SMILES	SMN2 splice up	NPC1 prom act	ELG1 genotoxic	FLuc modulator	p53 reactivator	Rab9 promoter act
O=C(Nc1ccc(Oc2cccnc2)cc1)c1ccccc1F	n	u	n	12µM	n	2.8µM
COc1ccc(-n2cnnc2SCC(=O)c2cc(C)n(Cc3cccs3)c2C)cc1	n	n	n	u	n	n
COc1ccc(NC(=O)CC(C)n2nc(C)cc2C)cc1Cl (centres undefined)	x	x	x	n	x	x
COc1cccc(-c2cc(C(=O)NCc3ccco3)no2)c1	11µM	3.2µM	10µM	11µM	u	1.8µM
COc1ccc(/C(C)=N/N2CCCCC2)c(O)c1	x	n	n	9.53µM	n	n
NC(=O)C(=O)N/N=C1\CCc2ccccc21	12.6µM	n	u	10.7µM	n	n
Cc1ccc2nc(Nc3nc(CSc4nnc(C)s4)cc(=O)[nH]3)nc(C)c2c1	x	n	n	9.53µM	n	n
O=C(CN1c2ccc(Br)cc2-c2ccccc2S1(=O)=O)N1CCCCC1	x	x	x	n	x	x
O=C(COC(=O)c1n[nH]c2ccccc12)c1ccc(F)c(F)c1	x	n	n	9.53µM	n	n
